Results from PubChem BioAssay (Tox21).
Records with an inconclusive call do not appear. Activity calls are given as the source filed them. Unless noted, the call rests on the fitted dose curve; in most records, active means well fitted curve in the direction sought with a large enough effect in the repeat runs; inconclusive means weak or mixed curves; inactive means no such curve, though single readings can be large; an effect the other way counts as inactive or inconclusive.

What was measured:
[1] = qHTS assay to identify small molecule antagonists of the androgen receptor (AR) signaling pathway using the MDA cell line in the presence of 0.5 nM R1881 - cell viability counter screen (AID 1259242); further: nearly all actives have a fitted effect of over 45% in size
Method in brief: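 Viability of MDA-kb2 cells was multiplexed with the luciferase AR readout; after 16 hr with compounds and R1881 at 0.5 nM final, CellTiter-Fluor fluorescence was recorded.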

[2] = target: Estrogen receptor (Homo sapiens) (UniProt P03372); experiment: qHTS assay to identify small molecule antagonists of the estrogen receptor alpha (ER-alpha) signaling pathway using the BG1 cell line in the presence of 0.1 nM 17-beta-estradiol (AID 1259244); further: nearly all actives have a fitted effect of over 50% in size
Sequence of Estrogen receptor (Homo sapiens) (P03372 whole entry, looked up): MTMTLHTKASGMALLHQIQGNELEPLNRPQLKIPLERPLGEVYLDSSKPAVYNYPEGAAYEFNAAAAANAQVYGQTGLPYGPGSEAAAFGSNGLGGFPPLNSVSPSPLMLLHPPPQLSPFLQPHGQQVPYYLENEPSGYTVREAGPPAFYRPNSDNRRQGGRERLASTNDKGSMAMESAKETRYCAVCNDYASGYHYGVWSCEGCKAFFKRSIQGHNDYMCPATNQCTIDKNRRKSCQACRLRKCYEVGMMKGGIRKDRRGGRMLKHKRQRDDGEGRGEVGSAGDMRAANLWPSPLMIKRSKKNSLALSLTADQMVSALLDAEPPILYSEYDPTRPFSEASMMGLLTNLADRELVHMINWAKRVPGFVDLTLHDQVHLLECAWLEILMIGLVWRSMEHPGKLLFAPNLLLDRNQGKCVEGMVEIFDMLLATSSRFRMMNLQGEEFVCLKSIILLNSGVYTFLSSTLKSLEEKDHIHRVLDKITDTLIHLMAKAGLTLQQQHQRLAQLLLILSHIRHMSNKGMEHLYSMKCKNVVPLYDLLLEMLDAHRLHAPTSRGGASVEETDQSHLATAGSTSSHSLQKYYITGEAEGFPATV
Method in brief: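 Estradiol at 0.1 nM (final) stimulates the endogenous ER-alpha of VM7Luc4E2 cells carrying an ERE-driven luciferase; compounds are co-incubated 22 h at 37C and luciferase output quantified by luminescence.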

[3] = qHTS assay to identify small molecule HDAC inhibitors (AID 1259364);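 further: wild-type HCT-116 cells with endogenous class I/II HDAC activity; top concentration of the series differs between compounds; nearly all actives have a fitted effect of over 45% in size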
Method in brief: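 Read-out: luminescence of HDAC-Glo I/II reagent, 30 min RT, reflecting class I/II deacetylase activity in whole HCT-116 cells pre-exposed 2 h to DMSO-dissolved compounds.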

[4] = qHTS assay to identify small molecule HDAC inhibitors - cell viability counter screen (AID 1259365); further: series mostly up to about 92 µM; nearly all actives have a fitted effect of over 50% in size
Method in brief: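 After overnight seeding at 1,500 cells per well, wild-type HCT-116 cultures took up compounds in DMSO for 2hr at 37 C. Viable cell content came from luminescence with CellTiter-Glo.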

[5] = qHTS assay to identify small molecule agonists of the sonic hedgehog signaling (Shh) pathway - cell viability counter screen (AID 1259366); further: nearly all actives have a fitted effect of over 50% in size
Method in brief: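 Same-well cytotoxicity read. Gli1-Luc reporter 3T3 cells; compounds 24hr, 37C/5% CO2; CellTiter-Fluor fluorescence.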

[6] = qHTS assay to identify small molecule antagonists of the sonic hedgehog signaling (Shh) pathway - cell viability counter screen (AID 1259367); further: nearly all actives have a fitted effect of over 55% in size
Method in brief: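 Cells: 3T3 Gli1-Luc, 2,000/well, 4 hr pre-incubation. Compounds in DMSO, then conditioned medium. Incubation 24 hr, 37C, 5% CO2. CellTiter-Fluor at 23 hr, 1 hr, fluorescence.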

[7] = qHTS assay to identify small molecule agonists of the sonic hedgehog signaling (Shh) pathway (AID 1259368; calls by dose curve;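 further: NIH/3T3-derived 3T3Gli1-Luc cells carrying a stable Gli1-driven firefly luciferase reporter; series mostly up to about 92 µM; nearly all actives have a fitted effect of over 15% in size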)
Method in brief: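 A Gli1 transcriptional response element controlled firefly luciferase in 3T3Gli1-Luc cells. Compounds and a positive control were added 4 hr after plating, and cells were incubated a further 24 hr at 37 C before luminescence detection.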

[8] = qHTS assay to identify small molecule antagonists of the sonic hedgehog signaling (Shh) pathway (AID 1259369; calls by dose curve; further: nearly all actives have a fitted effect of over 45% in size)
Method in brief: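 For antagonist detection, the reporter line received test compounds together with conditioned medium, incubated 24hr at 37 C, 5% CO2, then luminescence was recorded following 30min room-temperature luciferase reagent incubation.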

[9] = target: Estrogen receptor beta (Homo sapiens) (UniProt Q92731); experiment: qHTS assay to identify small molecule agonists of the estrogen receptor beta (ER-beta) signaling pathway (AID 1259377; active means well fitted activation curve with a large enough effect in the signal ratio in the repeat runs, not every such curve was filed as active; the % refers to the signal ratio)
Sequence of Estrogen receptor beta (Homo sapiens) (Q92731 whole entry, looked up): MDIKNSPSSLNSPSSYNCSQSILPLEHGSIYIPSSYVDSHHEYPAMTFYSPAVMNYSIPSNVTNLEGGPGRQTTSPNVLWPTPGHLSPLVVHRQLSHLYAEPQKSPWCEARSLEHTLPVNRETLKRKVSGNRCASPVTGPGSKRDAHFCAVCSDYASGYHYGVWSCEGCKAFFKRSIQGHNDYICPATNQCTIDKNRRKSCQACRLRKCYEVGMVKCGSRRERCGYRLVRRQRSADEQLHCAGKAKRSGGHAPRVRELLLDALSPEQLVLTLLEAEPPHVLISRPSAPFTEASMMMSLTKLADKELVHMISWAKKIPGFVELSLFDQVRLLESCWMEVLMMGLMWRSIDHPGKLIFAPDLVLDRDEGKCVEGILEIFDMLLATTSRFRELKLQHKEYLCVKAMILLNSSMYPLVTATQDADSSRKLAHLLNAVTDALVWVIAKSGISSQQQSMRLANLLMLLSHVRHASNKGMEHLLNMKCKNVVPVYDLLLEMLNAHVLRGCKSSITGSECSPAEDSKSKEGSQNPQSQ
Method in brief: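 Read-out: beta-lactamase FRET fluorescence. Cell line: ER-beta-UAS-bla HEK293T in 2% charcoal-stripped FBS. Exposure: 16 hr at 37C. Substrate step: 2 h at room temperature.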

[10] = target: Estrogen receptor beta (Homo sapiens) (UniProt Q92731); experiment: qHTS assay to identify small molecule antagonists of the estrogen receptor beta (ER-beta) signaling pathway (AID 1259378; active means well fitted inhibition curve with a large enough effect in the signal ratio in the repeat runs, not every such curve was filed as active; the % refers to the signal ratio)
Method in brief: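 Antagonist mode: compounds added to beta-lactamase reporter HEK293T ER-beta-UAS cells stimulated with E2 (1nM final), 16 hr at 37C. LiveBLAzer B/G FRET substrate, 2 hours room temperature, fluorescence read-out.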

[11] = qHTS assay to identify small molecule agonists of the androgen receptor (AR) signaling pathway in the presence of an antagonist - cell viability counter screen (AID 1259379);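 further: MDA-kb2 human breast cancer cells carrying an MMTV luciferase reporter; series mostly up to about 92 µM; nearly all actives have a fitted effect of over 25% in size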
Method in brief: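 Seed MDA-kb2 at 3,000 cells/well; incubate 5 hr, 37C, 0% CO2. Add nilutamide to 3.0uM final, then pin compounds at 15 concentrations. Incubate 16 hr. Add CellTiter-Fluor at 15 hr, read fluorescence after 1 hr.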

[12] = qHTS assay to identify small molecule agonists of the estrogen receptor beta (ER-beta) signaling pathway - cell viability counter screen (AID 1259380); further: nearly all actives have a fitted effect of over 30% in size
Method in brief: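 CellTiter-Glo read, 30 min RT, same wells as bla assay; cells ER-beta-UAS-bla HEK293T; 16 hr compound, 37C; medium 2% charcoal-stripped FBS.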

[13] = qHTS assay to identify small molecule antagonists of the estrogen receptor beta (ER-beta) signaling pathway - cell viability counter screen (AID 1259382);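 further: HEK293T cells carrying ER-beta-UAS-bla reporter stimulated with estradiol; series mostly up to about 92 µM; nearly all actives have a fitted effect of over 55% in size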
Method in brief: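 In this multiplexed counter screen, cells were seeded at 2,000 per well in medium with 2% charcoal-stripped FBS and incubated 6 hr before compound and 1nM final E2 were added. Sixteen hours later, ATP-based luminescence reported viability.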

[14] = qHTS assay to identify small molecule agonists or antagonists of the thyroid stimulating hormone receptor (TSHR) signaling pathway - wild type cell line counter screen (AID 1259384; calls by dose curve)
Method in brief: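 Counter screen in untransfected Hek293: compounds (15-point titration, triplicate) plus phosphodiesterase inhibitor Ro20-1724 added after 18 h plating; 30 min RT. Intracellular cAMP via competitive d2/cryptate immunoassay, 1 h incubation.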

[15] = qHTS assay to identify small molecule agonists of the estrogen receptor alpha (ER-alpha) signaling pathway in the presence of an antagonist - cell viability counter screen (AID 1259386);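 further: series mostly up to about 92 µM; cells exposed to compounds for 22 h at 37 °C before the viability read; nearly all actives have a fitted effect of over 30% in size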
Method in brief: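 Viability counter screen using VM7Luc4E2 (full-length ER-alpha, four ERE-luciferase). The cells were treated with compounds alongside ICI-182,780 10.0nM for 22hr, and live-cell protease fluorescence was quantified with CellTiter-Fluor.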

[16] = target: Estrogen receptor (Homo sapiens) (UniProt P03372); experiment: qHTS assay to identify small molecule agonists of the estrogen receptor alpha (ER-alpha) signaling pathway in the presence of an antagonist (AID 1259383; calls by dose curve; further: top concentration of the series differs between compounds; nearly all actives have a fitted effect of over 15% in size)
Method in brief: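 Stably transfected VM7Luc4E2 reporter cells, kept 5 days in charcoal-stripped serum, received ICI-182,780 at 10.0nM final before compound addition. Following 22hr incubation at 37C and 5% CO2, luciferase signal was read by luminescence.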

[17] = target: Thyrotropin receptor (Homo sapiens) (UniProt P16473); experiment: qHTS assay to identify small molecule antagonists of the thyroid stimulating hormone receptor (TSHR) signaling pathway (AID 1259385; calls by dose curve; further: nearly all actives have a fitted effect of over 20% in size)
Sequence of Thyrotropin receptor (Homo sapiens) (P16473 whole entry, looked up): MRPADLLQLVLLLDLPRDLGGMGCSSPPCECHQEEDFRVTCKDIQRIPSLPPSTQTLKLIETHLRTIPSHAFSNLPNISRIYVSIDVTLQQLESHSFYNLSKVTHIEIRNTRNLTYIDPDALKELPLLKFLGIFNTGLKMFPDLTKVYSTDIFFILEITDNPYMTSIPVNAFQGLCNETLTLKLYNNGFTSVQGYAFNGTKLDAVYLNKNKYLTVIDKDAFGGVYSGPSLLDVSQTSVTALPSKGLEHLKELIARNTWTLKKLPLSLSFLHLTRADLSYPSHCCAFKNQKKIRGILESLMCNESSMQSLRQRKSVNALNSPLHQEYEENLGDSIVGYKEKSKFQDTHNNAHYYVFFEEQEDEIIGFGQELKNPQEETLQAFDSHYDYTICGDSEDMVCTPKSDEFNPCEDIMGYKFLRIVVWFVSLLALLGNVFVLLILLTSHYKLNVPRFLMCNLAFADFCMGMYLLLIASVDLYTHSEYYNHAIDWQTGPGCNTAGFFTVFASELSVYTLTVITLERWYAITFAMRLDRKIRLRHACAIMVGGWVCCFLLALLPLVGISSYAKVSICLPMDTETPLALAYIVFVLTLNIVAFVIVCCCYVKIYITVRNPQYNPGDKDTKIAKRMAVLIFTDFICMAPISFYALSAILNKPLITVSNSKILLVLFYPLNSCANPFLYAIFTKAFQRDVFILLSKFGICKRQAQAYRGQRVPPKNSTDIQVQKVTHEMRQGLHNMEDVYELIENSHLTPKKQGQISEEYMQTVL
Method in brief: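 Antagonist mode: compound-treated TSHR-expressing HEK293 cells were stimulated with 1.5 ng/mL TSH (final) in presence of Ro20-1724 for 30 min at RT. HTRF cAMP detection after 1 h; each compound tested at 15 concentrations, triplicate.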

[18] = target: Androgen receptor (Homo sapiens) (UniProt P10275); experiment: qHTS assay to identify small molecule antagonists of the androgen receptor (AR) signaling pathway using the MDA cell line in the presence of 0.5 nM R1881 (AID 1259243); further: nearly all actives have a fitted effect of over 50% in size
Sequence of Androgen receptor (Homo sapiens) (P10275 whole entry, looked up): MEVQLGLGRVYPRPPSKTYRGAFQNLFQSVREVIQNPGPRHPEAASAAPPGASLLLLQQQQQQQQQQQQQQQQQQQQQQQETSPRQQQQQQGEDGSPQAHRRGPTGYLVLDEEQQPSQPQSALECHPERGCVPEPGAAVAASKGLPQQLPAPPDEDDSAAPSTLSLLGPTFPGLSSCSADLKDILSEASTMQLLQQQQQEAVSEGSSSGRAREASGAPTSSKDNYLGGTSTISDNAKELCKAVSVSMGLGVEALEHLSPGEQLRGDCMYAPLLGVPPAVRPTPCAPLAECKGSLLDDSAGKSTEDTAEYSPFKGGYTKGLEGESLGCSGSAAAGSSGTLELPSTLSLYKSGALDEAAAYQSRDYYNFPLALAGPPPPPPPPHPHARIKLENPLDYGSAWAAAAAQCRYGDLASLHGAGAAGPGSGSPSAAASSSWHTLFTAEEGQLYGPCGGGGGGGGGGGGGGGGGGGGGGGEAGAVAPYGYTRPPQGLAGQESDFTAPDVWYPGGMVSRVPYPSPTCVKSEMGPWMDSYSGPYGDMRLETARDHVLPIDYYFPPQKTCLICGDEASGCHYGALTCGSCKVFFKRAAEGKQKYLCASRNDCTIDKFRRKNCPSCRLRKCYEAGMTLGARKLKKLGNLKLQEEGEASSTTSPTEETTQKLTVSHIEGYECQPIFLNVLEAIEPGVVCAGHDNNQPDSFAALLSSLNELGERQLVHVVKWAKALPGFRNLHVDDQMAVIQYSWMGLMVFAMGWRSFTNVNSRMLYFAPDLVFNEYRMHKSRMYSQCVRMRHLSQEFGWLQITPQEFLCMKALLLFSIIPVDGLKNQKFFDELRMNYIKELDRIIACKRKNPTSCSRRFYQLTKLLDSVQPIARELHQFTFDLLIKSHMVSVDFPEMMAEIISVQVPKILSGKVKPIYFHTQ
Method in brief: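 Reporter cells cultured without CO2 receive test chemicals, then 0.5 nM R1881 final; after 16 hr at 37C, ONE-Glo is added and light output recorded.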

[19] = target: Androgen receptor (Homo sapiens) (UniProt P10275); experiment: qHTS assay to identify small molecule agonists of the androgen receptor (AR) signaling pathway in the presence of an antagonist (AID 1259381; calls by dose curve; further: nearly all actives have a fitted effect of over 15% in size)
Method in brief: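 Test compounds at 15 concentrations were incubated for 16hr with MDA-kb2 reporter cells in presence of 3.0uM nilutamide (final). Signal: ONE-Glo luciferase luminescence.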

[20] = qHTS assay to identify small molecule phospholipidosis (PLD) inducers (AID 1259344; active means well fitted curve in the direction sought with a large enough effect; an effect the other way counts as inactive or inconclusive)
Method in brief: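 Phospholipidosis is scored by imaging LipidTOX-stained pits in HepG2 cells exposed to compound for 24 h at 37 C; pit counts and integrated intensities per well and per cell serve as outputs.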

Measured: Potency

CCCCC(CC)COC(=O)COc1ccc(Cl)cc1C (configuration not stated)
not listed: [16] | [17] | [18] | [19] | [20]
inactive: all other assays above

O=C(/C=C/c1ccccc1)OCCCc1ccccc1
not listed: [18] | [19] | [20]
inactive: all other assays above

O=C(O)c1cccnc1C(=O)O
not listed: [9] | [10] | [15] | [16] | [18] | [19] | [20]
inactive: all other assays above

CCC(=O)OC/C=C/c1ccccc1
not listed: [14] | [17] | [18] | [19] | [20]
inactive: all other assays above

NCC1CCCC(CN)C1 (configuration not stated)
not listed: [2] | [4] | [8] | [13] | [14] | [16] | [17] | [20]
inactive: all other assays above

c1ccc(COCc2ccccc2)cc1
not listed: [9] | [10] | [18] | [19] | [20]
inactive: all other assays above

CC(=O)OCC(=O)[C@@]12OC(C)(C)O[C@@H]1C[C@H]1[C@@H]3C[C@H](F)C4=CC(=O)C=C[C@]4(C)[C@@]3(F)[C@@H](O)C[C@@]12C
not listed: [8] | [15] | [16] | [17] | [18] | [19]
inactive: all other assays above

CC#N
not listed: [10] | [18] | [19] | [20]
inactive: all other assays above
